Source: publication PMC5540273 (PLoS ONE, 2017)
Values joined by “and” are separate entries in the source; they are usually repeats but may differ in a detail not shown here. Equal values may be shown once. Read-outs that look alike come from different tables or passages of the source.

Experiments:
CHEK1 = settings: concentration: 1 μM, replicates: in singlicate; n = 1
CHEK2 = settings: concentration: 1 μM, replicates: in singlicate, n = 1
CIT = settings: concentration: 1 μM, replicates: in singlicate, n = 1
CLK1 = settings: concentration: 1 μM, replicates: in singlicate, n = 1
CLK2 = settings: concentration: 1 μM, replicates: in singlicate; n = 1
CLK3 = settings: concentration: 1 μM, replicates: in singlicate, n = 1
CLK4 = settings: concentration: 1 μM, replicates: in singlicate, n = 1
CSF1R-autoinhibited = settings: concentration: 1 μM, replicates: in singlicate, n = 1
CSF1R = settings: concentration: 1 μM, replicates: in singlicate, n = 1
CSK = settings: concentration: 1 μM, replicates: in singlicate, n = 1
CSNK1A1L = settings: concentration: 1 μM, replicates: in singlicate; n = 1
CSNK1A1 = settings: concentration: 1 μM, replicates: in singlicate; n = 1
CSNK1D = settings: concentration: 1 μM, replicates: in singlicate, n = 1
CSNK1E = settings: concentration: 1 μM, replicates: in singlicate; n = 1
CSNK1G1 = settings: concentration: 1 μM, replicates: in singlicate, n = 1
CSNK1G2 = settings: concentration: 1 μM, replicates: in singlicate, n = 1
CSNK1G3 = settings: concentration: 1 μM, replicates: in singlicate, n = 1
CSNK2A1 = settings: n = 1
CSNK2A2 = settings: n = 1
CTK = test system: T1, CTK; settings: concentration: 1 μM, replicates: in singlicate, n = 1
T1 construct: gene MATK

[1] = concentration: 1 μM, replicates: in singlicate
[2] = concentration: 1 μM, replicates: in singlicate, 1 µM
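Note: KINOMEscan kinase panel screen.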

Compound: COc1ccc(CNC(=O)NC2CCN(c3ccnc(Nc4ccc(OC)cc4)n3)C2)cc1 (centres unmarked) [GSK1379727]
- %Inh (CHEK1): 0%
- %Inh (CHEK2): 27%
- %Inh (CIT): 19%
- %Inh (CLK1): 19%
- %Inh (CLK2): 0%
- %Inh (CLK3): 0%
- %Inh (CLK4): 14%
- %Inh (CSF1R-autoinhibited): 16%
- %Inh (CSF1R): 0%
- %Inh (CSK): 0%
- %Inh (CSNK1A1L): 5%
- %Inh (CSNK1A1): 0%
- %Inh (CSNK1D): 0%
- %Inh (CSNK1E): 8%
- %Inh (CSNK1G1): 0%
- %Inh (CSNK1G2): 0%
- %Inh (CSNK1G3): 8%
- %Inh (CSNK2A1; [1]): 7%
- %Inh (CSNK2A2; [1]): 0%
- %Inh (CTK): 0%

Compound: Cc1nnc(-c2ccc3ncc(-c4ccc(S(C)=O)cc4)n3c2)o1 (centres unmarked)
- %Inh (CHEK1): 0%
- %Inh (CHEK2): 0%
- %Inh (CIT): 38%
- %Inh (CLK1): 0%
- %Inh (CLK2): 0%
- %Inh (CLK3): 0%
- %Inh (CLK4): 0%
- %Inh (CSF1R-autoinhibited): 7%
- %Inh (CSF1R): 17%
- %Inh (CSK): 0%
- %Inh (CSNK1A1L): 9%
- %Inh (CSNK1A1): 7%
- %Inh (CSNK1D): 0%
- %Inh (CSNK1E): 0%
- %Inh (CSNK1G1): 24%
- %Inh (CSNK1G2): 5%
- %Inh (CSNK1G3): 0%
- %Inh (CSNK2A1; [1]): 0%
- %Inh (CSNK2A2; [1]): 18%
- %Inh (CTK): 27%

Compound: O=c1cc(N2CCOCC2)nc2n(Cc3cccc(F)c3)ccn12 [GSK2297430]
- %Inh (CHEK1): 0%
- %Inh (CHEK2): 0%
- %Inh (CIT): 26%
- %Inh (CLK1): 33%
- %Inh (CLK2): 0%
- %Inh (CLK3): 30%
- %Inh (CLK4): 45%
- %Inh (CSF1R-autoinhibited): 0%
- %Inh (CSF1R): 0%
- %Inh (CSK): 0%
- %Inh (CSNK1A1L): 18%
- %Inh (CSNK1A1): 20%
- %Inh (CSNK1D): 15%
- %Inh (CSNK1E): 35%
- %Inh (CSNK1G1): 9%
- %Inh (CSNK1G2): 1%
- %Inh (CSNK1G3): 13%
- %Inh (CSNK2A1; [1]): 0%
- %Inh (CSNK2A2; [1]): 0%
- %Inh (CTK): 0%

Compound: O=c1cc(N2CCOCC2)nc2n(Cc3cccc(Cl)c3Cl)c(C3CC3)nn12 [GSK2358994]
- %Inh (CHEK1): 15%
- %Inh (CHEK2): 0%
- %Inh (CIT): 0%
- %Inh (CLK1): 27%
- %Inh (CLK2): 25%
- %Inh (CLK3): 14%
- %Inh (CLK4): 0%
- %Inh (CSF1R-autoinhibited): 0%
- %Inh (CSF1R): 0%
- %Inh (CSK): 8%
- %Inh (CSNK1A1L): 0%
- %Inh (CSNK1A1): 0%
- %Inh (CSNK1D): 7%
- %Inh (CSNK1E): 11%
- %Inh (CSNK1G1): 0%
- %Inh (CSNK1G2): 5%
- %Inh (CSNK1G3): 23%
- %Inh (CSNK2A1; 1 µM): 16%
- %Inh (CSNK2A2; 1 µM): 0%
- %Inh (CTK): 0%

Compound: Cc1nnc(-c2ccc3occ(-c4ccc(C(C)O)cc4)c3c2)o1 (centres unmarked)
- %Inh (CHEK1): 13%
- %Inh (CHEK2): 15%
- %Inh (CIT): 11%
- %Inh (CLK1): 31%
- %Inh (CLK2): 2%
- %Inh (CLK3): 6%
- %Inh (CLK4): 33%
- %Inh (CSF1R-autoinhibited): 6%
- %Inh (CSF1R): 1%
- %Inh (CSK): 3%
- %Inh (CSNK1A1L): 0%
- %Inh (CSNK1A1): 14%
- %Inh (CSNK1D): 0%
- %Inh (CSNK1E): 7%
- %Inh (CSNK1G1): 0%
- %Inh (CSNK1G2): 9%
- %Inh (CSNK1G3): 0%
- %Inh (CSNK2A1; [1]): 25%
- %Inh (CSNK2A2; [1]): 53%
- %Inh (CTK): 0%

Compound: NS(=O)(=O)c1cccc(-c2ccc3nccc(-c4cccc(S(N)(=O)=O)c4)c3c2)c1 [GW867253]
- %Inh (CHEK1): 0%
- %Inh (CHEK2): 0%
- %Inh (CIT): 0%
- %Inh (CLK1): 0%
- %Inh (CLK2): 25%
- %Inh (CLK3): 0%
- %Inh (CLK4): 1%
- %Inh (CSF1R-autoinhibited): 0%
- %Inh (CSF1R): 0%
- %Inh (CSK): 0%
- %Inh (CSNK1A1L): 0%
- %Inh (CSNK1A1): 0%
- %Inh (CSNK1D): 0%
- %Inh (CSNK1E): 12%
- %Inh (CSNK1G1): 0%
- %Inh (CSNK1G2): 0%
- %Inh (CSNK1G3): 0%
- %Inh (CSNK2A1; [1]): 0%
- %Inh (CSNK2A2; [1]): 22%
- %Inh (CTK): 31%

Compound: O=C1NC(=O)C(N2CCc3ccccc32)=C1c1cccc(Cl)c1 [SB-408010]
- %Inh (CHEK1): 0%
- %Inh (CHEK2): 7%
- %Inh (CIT): 0%
- %Inh (CLK1): 0%
- %Inh (CLK2): 0%
- %Inh (CLK3): 0%
- %Inh (CLK4): 21%
- %Inh (CSF1R-autoinhibited): 16%
- %Inh (CSF1R): 0%
- %Inh (CSK): 11%
- %Inh (CSNK1A1L): 0%
- %Inh (CSNK1A1): 19%
- %Inh (CSNK1D): 0%
- %Inh (CSNK1E): 0%
- %Inh (CSNK1G1): 5%
- %Inh (CSNK1G2): 0%
- %Inh (CSNK1G3): 0%
- %Inh (CSNK2A1; [1]): 0%
- %Inh (CSNK2A2; [1]): 13%
- %Inh (CTK): 53%

Compound: COc1cc2ncn(-c3cc(OCc4sccc4Cl)c(C(N)=O)s3)c2cc1OC [GSK448459]
- %Inh (CHEK1): 0%
- %Inh (CHEK2): 6%
- %Inh (CIT): 27%
- %Inh (CLK1): 39%
- %Inh (CLK2): 23%
- %Inh (CLK3): 2%
- %Inh (CLK4): 14%
- %Inh (CSF1R-autoinhibited): 0%
- %Inh (CSF1R): 18%
- %Inh (CSK): 10%
- %Inh (CSNK1A1L): 6%
- %Inh (CSNK1A1): 0%
- %Inh (CSNK1D): 16%
- %Inh (CSNK1E): 28%
- %Inh (CSNK1G1): 4%
- %Inh (CSNK1G2): 0%
- %Inh (CSNK1G3): 13%
- %Inh (CSNK2A1; [1]): 25%
- %Inh (CSNK2A2; [1]): 34%
- %Inh (CTK): 0%

Compound: Cl.Oc1cccc(Nc2ccnc3cc(-c4ccncc4)ccc23)c1 [GW494601]
- %Inh (CHEK1): 0%
- %Inh (CHEK2): 42%
- %Inh (CIT): 68%
- %Inh (CLK1): 9%
- %Inh (CLK2): 0%
- %Inh (CLK3): 0%
- %Inh (CLK4): 33%
- %Inh (CSF1R-autoinhibited): 41%
- %Inh (CSF1R): 91.9%
- %Inh (CSK): 65%
- %Inh (CSNK1A1L): 42%
- %Inh (CSNK1A1): 55%
- %Inh (CSNK1D): 28%
- %Inh (CSNK1E): 45%
- %Inh (CSNK1G1): 40%
- %Inh (CSNK1G2): 0%
- %Inh (CSNK1G3): 22%
- %Inh (CSNK2A1; [1]): 0%
- %Inh (CSNK2A2; [1]): 0%
- %Inh (CTK): 0%

Compound: Cl.Cl.Cl.Fc1ccc(-c2ncn(C3CCNCC3)c2-c2ccnc(Nc3ccccc3)n2)cc1 [SB-238039]
- %Inh (CHEK1): 0%
- %Inh (CHEK2; 1 µM): 0% and 39%
- %Inh (CIT; 1 µM): 99.5% and 97.5%
- %Inh (CLK1; 1 µM): 0% and 1%
- %Inh (CLK2): 0%
- %Inh (CLK3; 1 µM): 6% and 21%
- %Inh (CLK4; 1 µM): 37% and 14%
- %Inh (CSF1R-autoinhibited; 1 µM): 27% and 19%
- %Inh (CSF1R; 1 µM): 1% and 14%
- %Inh (CSK; 1 µM): 0% and 10%
- %Inh (CSNK1A1L): 98.9%
- %Inh (CSNK1A1): 97.7%
- %Inh (CSNK1D; 1 µM): 95.2% and 93.4%
- %Inh (CSNK1E): 99.9%
- %Inh (CSNK1G1; 1 µM): 78% and 75%
- %Inh (CSNK1G2; 1 µM): 99.5% and 98.9%
- %Inh (CSNK1G3; 1 µM): 99.2% and 96.6%
- %Inh (CSNK2A1; [2]): 0% and 19%
- %Inh (CSNK2A2; [2]): 0% and 25%
- %Inh (CTK; 1 µM): 40% and 1%
